According to PubChem BioAssay AID588382 (National Center for Advancing Translational Sciences (NCATS), 2011):
Out of some 1,300 compounds screened, about 150 (12%) were called active. Not shown: some 30% with an inconclusive outcome. The call rests on the fitted dose curve; in most records, active means well fitted cell-killing curve with a large enough effect; inconclusive means small, poorly fitted or top-dose-only effect, or effect the other way; inactive means flat fitted curve, though single readings scatter. The entries come from a sample that favours actives as a whole. Entries that show only a call come without a potency.
Potency means the concentration at half of the fitted maximal effect.

Assay: qHTS of small molecules that selectively kill Giardia lamblia: Hit Validation in HepG2 cytotox;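 further: compound exposure lasted overnight at 37 deg C; nearly all actives have a fitted effect of over 55% in size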
Conditions: cell viability; Potency: HepG2 cytotoxicity; series mostly up to 38.3 µM
Summary of the method: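 HepG2 cells seeded and incubated overnight at 37 deg C, then 23 nL compound added by pintool and incubated overnight at 37 deg C. Viability read as ATP luminescence with ATPLite after 15 min at room temperature.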
In the case of CC(C)(C)C1C/C(=C/c2ccccn2)C(=O)/C(=C/c2ccccn2)C1 (configuration not stated), the Potency is reported as 0.585 µM (active).
In the case of Cc1nc2c(o1)C(=O)c1ccccc1C2=Nc1ccccc1, the Potency is reported as 4.65 µM (active).
In the case of O=C(Nc1ccc2[nH]ccc2c1)c1ccccc1, the Potency is reported as 4.14 µM (active).
In the case of Cc1ccc(S(=O)(=O)N2CC(C(=O)O)=CC[C@H]2c2ccc(Cl)cc2)cc1, the Potency is reported as “inactive”.
With Cc1ccc(-c2nnc(NC(=O)c3ccc([N+](=O)[O-])o3)o2)c(C)c1 the Potency was “inactive”.
With COc1cc(/C=C/c2onc(C)c2[N+](=O)[O-])cc(OC)c1OC the Potency was “inactive”.
For CSC1SCC2C(=O)N(C)C(C(C)C)C(=O)OCC(NC(=O)c3cnc4ccccc4n3)C(=O)NC(C)C(=O)N(C)C1C(=O)N(C)C(C(C)C)C(=O)OCC(NC(=O)c1cnc3ccccc3n1)C(=O)NC(C)C(=O)N2C (configuration not stated), the Potency was 0.0117 µM (active).
In the case of CN=c1c([N+](=O)[O-])nn(-c2ccc3c(c2)OCCO3)n1O, the Potency is reported as “inactive”.
With O=[N+]([O-])c1ccc(N2CCN(Cc3ccc([N+](=O)[O-])o3)CC2)cc1 the Potency was “inactive”.
With O=[N+]([O-])c1cc(C(F)(F)F)ccc1Oc1cccnc1[N+](=O)[O-] the Potency was “inactive”.
With Nc1c(Cl)cc(C2=NCCn3c2c2ccccc2[n+]3[O-])cc1Cl the Potency was “inactive”.
For CC(Oc1ccccc1)C(=O)Nc1nnc(S(=O)(=O)N2CCCCCC2)s1 (configuration not stated), the Potency was “inactive”.
In the case of CCNc1ccc(N=Nc2c(C)n(C)n(-c3ccccc3)c2=O)cc1, the Potency is reported as “inactive”.
In the case of COc1cc(Nc2ccc(C)cc2)c([N+](=O)[O-])nc1[N+](=O)[O-], the Potency is reported as “inactive”.
For COc1ccc(-c2ncn(CCC#N)c2[N+](=O)[O-])cc1, the Potency was “inactive”.
With COC(=O)c1cc(NC(=O)c2cc(C(C)(C)C)nn2Cc2ccc(F)cc2)ccc1N1CCOCC1 the Potency was “inactive”.
With Cc1[nH]c2ccccc2c1C(=O)C(C)OC(=O)c1ccc([N+](=O)[O-])o1 (configuration not stated) the Potency was “inactive”.
For CCOc1cc([N+](=O)[O-])cc(/C=C2/NC(=O)N(Cc3ccccc3F)C2=O)c1O, the Potency was “inactive”.
For Cc1cc(-c2ccc(C)c(S(=O)(=O)N3CCN(c4ccc([N+](=O)[O-])cc4)CC3)c2)on1, the Potency was “inactive”.
With O=C(c1ccc(CSc2nc3ccncc3[nH]2)cc1)N1CCCCCC1 the Potency was 0.927 µM (active).
With CCc1ccc([C@@H]2CC=C(C(=O)O)[C@H](c3cccc(Cl)c3)N2S(=O)(=O)c2ccc(C)cc2)cc1 the Potency was “inactive”.
With O=C(O)c1cccc(S(=O)(=O)N(Cc2ccccc2)c2ccccc2Cl)c1 the Potency was “inactive”.
With CCN(CC)CCCNc1nc2ccccc2c2[nH]c3ccc(OC)cc3c12 the Potency was 2.61 µM (active).
In the case of FC(F)(F)c1ccc2c(c1)N1CCCC1CN2 (configuration not stated), the Potency is reported as “inactive”.
For N#Cc1c(N2CCN(c3ccc([N+](=O)[O-])cc3)CC2)[n+](=O)c2ccc(Cl)cc2n1[O-], the Potency was “inactive”.
For CCOc1ccc(NC(=O)C(C)C(Cc2ccc(C)cc2)C(=O)O)cc1 (configuration not stated), the Potency was “inactive”.
In the case of COc1ccc(-c2cc(=O)c3ccccc3o2)cc1, the Potency is reported as “inactive”.
In the case of O=C(COc1cccnc1[N+](=O)[O-])NCc1cccs1, the Potency is reported as “inactive”.
For CCC(=O)Nc1nc(-c2cc([N+](=O)[O-])cs2)cs1, the Potency was “inactive”.
For Cc1cc(NC(=O)c2ccc([N+](=O)[O-])o2)ccc1NC(=O)c1ccco1, the Potency was 2.93 µM (active).
With Cc1cc(N2CCN(C)CC2)nc2ccc(NC(=S)N3CCN(c4ccc(F)cc4)CC3)cc12 the Potency was 20.7 µM (active).
In the case of COc1ccc(-n2nc([N+](=O)[O-])c(=NCCCN3CCCC3=O)n2O)cc1, the Potency is reported as “inactive”.
In the case of CCCCC12CN3CC(C)(CN(C1)C3c1ccc([N+](=O)[O-])o1)C2=O (configuration not stated), the Potency is reported as “inactive”.
In the case of Cc1cc(C(=O)N/N=C/c2ccc(O)c([N+](=O)[O-])c2)n[nH]1, the Potency is reported as “inactive”.
In the case of CC(=O)N(/N=C/c1ccc([N+](=O)[O-])o1)c1nc2ccccc2c(=O)n1-c1ccccc1, the Potency is reported as “inactive”.
For O=[N+]([O-])c1ccccc1S(=O)(=O)Oc1ccccc1/C=N/n1cnnc1, the Potency was “inactive”.
For O=[N+]([O-])c1ccc(/C=C/c2ccnc3ccccc23)c([N+](=O)[O-])c1, the Potency was “inactive”.
With Cc1ccc(CN=c2c([N+](=O)[O-])nn(-c3cccc(C)c3)n2O)cc1 the Potency was “inactive”.
With O=C(c1ccco1)N1CCN(c2c([N+](=O)[O-])nn(-c3cccc(Cl)c3)[n+]2[O-])CC1 the Potency was “inactive”.
With C=CCn1c(C)cc(C(=O)COC(=O)c2n[nH]c(=O)c3ccccc23)c1C the Potency was “inactive”.
With COc1ccc(-n2nc([N+](=O)[O-])c(=NCCC3=CCCCC3)n2O)cc1 the Potency was “inactive”.
With CCC(=O)N1CCN(c2ccccc2NC(=O)c2ccc([N+](=O)[O-])o2)CC1 the Potency was “inactive”.
For O=C(Nc1ncc([N+](=O)[O-])s1)c1ccco1, the Potency was “inactive”.
In the case of Cc1ccc(Nc2ccc([N+](=O)[O-])nc2[N+](=O)[O-])cc1, the Potency is reported as “inactive”.
In the case of CCN(CC)CCCC(C)Nc1cc(/C=C/c2ccccc2Cl)nc2cc(Cl)ccc12 (configuration not stated), the Potency is reported as 2.07 µM (active).
For O=C(NN1C(=O)c2ccccc2NC1c1ccc([N+](=O)[O-])o1)c1ccc([N+](=O)[O-])cc1 (configuration not stated), the Potency was “inactive”.
In the case of Cc1nonc1OCCn1c([N+](=O)[O-])cnc1C, the Potency is reported as “inactive”.
In the case of CN(C)CCCN=c1cc(-c2ccccc2)oc2ccc(Cl)cc12, the Potency is reported as “inactive”.
In the case of O=[N+]([O-])c1ccc(/C=N/Nc2nc(N3CCCC3)nc(N3CCCC3)n2)o1, the Potency is reported as “inactive”.
With Cc1onc(NC(=O)c2ccc([N+](=O)[O-])o2)c1Br the Potency was “inactive”.
For CC(=O)OCON[N+]([O-])=NC(C)C, the Potency was “inactive”.
In the case of CCN(CC(=O)NCc1cccs1)C(=O)c1ccc([N+](=O)[O-])o1, the Potency is reported as “inactive”.
In the case of CCOC(=O)Cc1csc(NC(=S)NC(=O)c2ccc(C)cc2)n1, the Potency is reported as 2.93 µM (active).
For COc1ccccc1NC(=O)COc1cccnc1[N+](=O)[O-], the Potency was “inactive”.
In the case of O=C(CSc1nnc(NC(=O)c2c(F)cccc2F)s1)Nc1ccc(F)cc1, the Potency is reported as “inactive”.
In the case of Cc1ccc([C@H]2C(C(=O)O)=CC[C@@H](c3cccc(Cl)c3)N2S(=O)(=O)c2ccc(C)cc2)cc1, the Potency is reported as “inactive”.
With O=[N+]([O-])c1nn(-c2ccc3c(c2)OCCO3)n(O)c1=NCCCO the Potency was “inactive”.
With COc1ccc(-c2cc3ccccc3oc2=O)cc1NC(=O)c1ccc([N+](=O)[O-])o1 the Potency was “inactive”.
With COc1ccc(NC(=O)c2ccc([N+](=O)[O-])o2)cc1 the Potency was 3.69 µM (active).
With CNN/C(N=Cc1ccc([N+](=O)[O-])s1)=N\S(=O)(=O)c1cc(C)c(Cl)cc1SCc1ccccc1 the Potency was “inactive”.
With NC(=O)c1ccc(NC(=O)COc2ccc([N+](=O)[O-])cc2Cl)cc1 the Potency was “inactive”.
For CC(C)(C)[C@H](N)C(=O)N[C@H]1CCC2C3CC=C4C[C@@H](O)CC[C@]4(C)C3CC[C@@]21C (some centres not stated), the Potency was 2.33 µM (active).
In the case of O=c1cc[nH]c2ccc([N+](=O)[O-])cc12, the Potency is reported as “inactive”.
For COc1ccc(S(=O)(=O)N2CCCCC2)cc1NC(=O)c1ccc([N+](=O)[O-])o1, the Potency was 3.29 µM (active).
In the case of CN(C(=O)c1ccc(N2CCCCC2)c([N+](=O)[O-])c1)C1CCS(=O)(=O)C1 (configuration not stated), the Potency is reported as “inactive”.
For O=C1NC(=S)S/C1=C\C=C\c1ccc([N+](=O)[O-])o1, the Potency was 3.29 µM (active).
In the case of Oc1cccc(-c2nnc(-c3cccc(O)c3)nn2)c1, the Potency is reported as 3.69 µM (active).
In the case of OCCOCCNc1ncnc2c1c(-c1ccccc1)cn2-c1ccccc1, the Potency is reported as “inactive”.
With Cc1ccc(OCC(=O)Nc2cc(S(=O)(=O)N3CCOCC3)ccc2Cl)c([N+](=O)[O-])n1 the Potency was “inactive”.
In the case of O=C(Cc1c(F)cccc1Cl)Nc1ncc([N+](=O)[O-])s1, the Potency is reported as “inactive”.
For Cc1ncc(CO)c(/C=N/NC(=O)c2cc3c(s2)CCCC3)c1O, the Potency was 2.07 µM (active).
In the case of O=C(Cc1ccc(-n2c(=O)c3sccc3n(CC(=O)Nc3ccccc3)c2=O)cc1)NCc1ccco1, the Potency is reported as “inactive”.
For O=C(CC12CC3CC(CC(C3)C1)C2)N/N=C/c1ccc([N+](=O)[O-])o1, the Potency was 16.5 µM (active).
With CS(=O)(=O)N1CCN(c2ccccc2NC(=O)c2ccc([N+](=O)[O-])o2)CC1 the Potency was “inactive”.
In the case of Clc1ccc(CSc2nc3ccncc3[nH]2)cc1, the Potency is reported as 1.17 µM (active).
With Cc1ccc(OCC(=O)Nc2ccc(C)c(F)c2)c([N+](=O)[O-])n1 the Potency was “inactive”.
With COc1ccc(C(=S)NC2CCCCC2)cc1 the Potency was “inactive”.
For Cc1cccnc1NC(=O)c1ccc([N+](=O)[O-])o1, the Potency was “inactive”.
For COC(=O)Nc1nc2ccc(C(=O)c3cccs3)cc2[nH]1, the Potency was “inactive”.
In the case of Cc1ccc(S(=O)(=O)N2[C@@H](c3ccc(F)cc3)C(C(=O)O)=CC[C@H]2c2cccs2)cc1, the Potency is reported as “inactive”.
In the case of Cc1ccc(S(=O)(=O)N2[C@@H](c3ccccc3F)C(C(=O)O)=CC[C@H]2c2cccc(C)c2)cc1, the Potency is reported as “inactive”.
With Cc1oc2cc(O)ccc2c(=O)c1Oc1ccccc1Br the Potency was “inactive”.
With O=C(Nc1ncc([N+](=O)[O-])s1)c1cccc([N+](=O)[O-])c1 the Potency was 3.29 µM (active).
For O=[N+]([O-])c1cccc(S(=O)(=O)c2ccc(NCCOCCO)c([N+](=O)[O-])c2)c1, the Potency was “inactive”.
With Cc1cc([N+](=O)[O-])nn1Cc1ccc(F)cc1 the Potency was “inactive”.
For O=C(N/N=C/c1ccc([N+](=O)[O-])o1)c1ccc2c(c1)OCO2, the Potency was 4.65 µM (active).
For COc1ccc(-c2nc(NCCCN(C)C)c3ccccc3n2)cc1, the Potency was “inactive”.
For CCC(=O)N1CCN(c2ccc(NC(=O)c3ccc([N+](=O)[O-])o3)cc2)CC1, the Potency was 11.7 µM (active).
For O=[N+]([O-])C(/C=C(/Cl)[N+](=O)[O-])=C(N1CCCCC1)N1CCCCC1, the Potency was “inactive”.
In the case of O=C(c1ccc([N+](=O)[O-])o1)N1CCN(Cc2ccccc2)CC1, the Potency is reported as “inactive”.
With O=c1[nH]c2cccnc2n1-c1ccc([N+](=O)[O-])cc1 the Potency was “inactive”.
For O=[N+]([O-])c1nn(-c2ccccc2)[n+]([O-])c1N1CCN(c2ccccc2F)CC1, the Potency was “inactive”.
With CN(C)c1ccc(/C=C(/NC(=O)c2ccccc2)C(=O)N/N=C/c2ccc([N+](=O)[O-])c(O)c2)cc1 the Potency was “inactive”.
In the case of Cc1ccccc1N1CCN(Cc2ccc([N+](=O)[O-])o2)CC1, the Potency is reported as “inactive”.
For Cc1cnc(N=Nc2ccccc2)[nH]1, the Potency was “inactive”.
With O=[N+]([O-])c1ccc(CN2CCN(c3ccc(F)cc3)CC2)o1 the Potency was “inactive”.
In the case of COC(=O)c1ccc(Cn2cc(C(F)(F)F)cc([N+](=O)[O-])c2=O)cc1, the Potency is reported as “inactive”.
With O=C(CSc1ccsc1[N+](=O)[O-])NC1CCCC1 the Potency was “inactive”.
With CC12CCC(C(=O)Nc3ncc([N+](=O)[O-])s3)(OC1=O)C2(C)C (configuration not stated) the Potency was “inactive”.
With COc1cc(/C=C/c2ccc3cccc(OC)c3n2)c(O)c([N+](=O)[O-])c1 the Potency was “inactive”.
For CC(=O)N1CCN(c2ccc(S(C)(=O)=O)cc2[N+](=O)[O-])CC1, the Potency was “inactive”.
With CS(=O)(=O)N1CCN(c2ccc(NC(=O)c3ccc([N+](=O)[O-])o3)cc2)CC1 the Potency was 3.69 µM (active).
